Experimental findings from PubChem BioAssay (NCATS) are described below.

Records with an inconclusive call do not appear. Activity calls are given as the source filed them. Calls come from the whole dose curve; as a rule, active = well fitted cell-killing curve with a large enough effect; inconclusive = small, poorly fitted or top-dose-only effect; inactive = flat fitted curve, though single readings scatter.
% is set by controls: 0 for no effect and ±100 for the full control effect; potency is the fitted concentration of half-maximal effect.

A short description of the assay: Cellular viability qHTS for adrenocortical cancer (ACC) cell line SW-13 (AID 1963989).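 For activity (max response): cells grown in serum-free medium with ITS supplement.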 Note: nearly all actives have a fitted effect of over 65% in size. The note with it: SW-13 ACC cells viability, CellTiter-Glo, 48 h; activity (max response): stronger effect = lower value. Summed up:
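Compound titrations (up to 46 uM final, in DMSO) were applied to SW-13 cells for 48 h at 37C/5% CO2. Reading used CellTiter-Glo after 20 min at room temperature; fitted curves yielded IC50 and efficacy.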
For the molecule `C[C@H](Nc1ncnc2nc[nH]c12)c1cc2ccc(F)cc2nc1-c1ccccn1`, the activity (max response) is -8.13% (inactive). Still for that read-out and setting: with `Cc1ccc(Nc2cc(N[C@@H]3CCCC[C@@H]3N)nnc2C(N)=O)nc1C` the figure was -5.27% (inactive); with `CN1CCN(c2ccc(-c3cccc(CN4CCOCC4)c3)cc2NC(=O)c2c[nH]c(=O)cc2C(F)(F)F)CC1`, -3.17% (inactive). For the molecule `C=C1/C(=C/C=C2\CCCC3(C)[C@@H]([C@H](C)/C=C/C=C/C(O)(CC)CC)CC[C@@H]23)C[C@@H](O)C[C@@H]1O` (stereo partly drawn), the activity (max response) is -11% (inactive).

For `CC1CC(=O)NN=C1c1ccc(NCC(C)(C)NCC(O)COc2cc(Cl)ccc2C#N)cc1` (stereo not drawn), the activity (max response) was -8.94% (inactive). Consider `O=C1S/C(=C\c2ccc(OCc3cccc(B(O)O)c3)cc2)C(=O)N1Cc1ccc(F)cc1`, for which the activity (max response) was -17.7% (inactive). In the case of `CCC(=O)O[C@]1(C(=O)COC)[C@@H](C)C[C@H]2[C@@H]3CCC4=CC(=O)C=C[C@]4(C)C3(F)[C@@H](O)C[C@@]21C` (stereo partly drawn), the activity (max response) is 1.6% (inactive). Still for that read-out and setting: the same measure for `CC1=C(C(=O)OC(C)C)C(c2cccc([N+](=O)[O-])c2)C(C(=O)OC2CN(C(c3ccccc3)c3ccccc3)C2)=C(N)N1` (stereo not drawn): -4.04% (inactive); for `CC[C@H](C)C(=O)O[C@H]1CCC=C2C=C[C@H](C)[C@H](CC[C@@H]3C[C@@H](O)CC(=O)O3)[C@H]21`: -23.7% (inactive); for `Nc1ccc(S(=O)(=O)Nc2ccc(Cl)nn2)cc1`: 1.77% (inactive). For the molecule `C[C@]12CC[C@H]3[C@@H](CCC4=CC(=O)CC[C@@]43C)[C@@H]1CC[C@@H]2C(=O)CO`, the activity (max response) was -8.44% (inactive).

For `C=CC(=O)N1C[C@H](Nc2ncnc3[nH]ccc23)CC[C@@H]1C`, the activity (max response) was -23.7% (inactive). Regarding `Cc1ncc(NC(=O)c2cccc(C(F)(F)F)c2)cc1-c1cnc(OC2CCOCC2)c(N2CCOCC2)c1`, the Potency is 22400 nM (active). Consider `CC(C)=CCC/C(C)=C/CC/C(C)=C/CSc1ccccc1C(=O)O`, for which the activity (max response) was -19.3% (inactive). For `O=C(CN1CCN(Cc2ccc3c(c2)OCO3)CC1)N1c2ccccc2Sc2ccccc21`, the activity (max response) was -10.1% (inactive). With `COC(=O)[C@H]1[C@H]2C[C@@H]3c4[nH]c5cc(OC)ccc5c4CCN3C[C@H]2C[C@@H](OC(=O)c2cc(OC)c(OC)c(OC)c2)[C@@H]1OC`, the activity (max response) was -15.6% (inactive). `CC(C)c1c(-c2ccccc2)nc2c(C#N)c[nH]n2c1=O`: the activity (max response) is -8.31% (inactive).

Regarding `C[C@H](NC(=O)[C@H]1NCC[C@@H]1O)c1ccc(-c2noc(CCC3CCCC3)n2)cc1`, the activity (max response) was -20.3% (inactive). The same measure, in the same setting: with `Cc1c(Cl)cccc1Nc1ccccc1C(=O)O` the figure was -8.75% (inactive). `CCC(CN)=C(c1ccccc1)c1ccccc1`: the activity (max response) is -12.8% (inactive). Take `CCOC(=O)Nc1ccc2c(c1)N(C(=O)CCN1CCOCC1)c1ccccc1S2`: the activity (max response) was -13.5% (inactive).

In the case of `Cc1ccc(CCn2c3c(c4cc(Cl)ccc42)CN(C)CC3)cn1`, the activity (max response) is -12.3% (inactive).

`CCc1cnn2c(NCc3ccc[n+]([O-])c3)cc(N3CCCC[C@H]3CCO)nc12`: the Potency was 35.5 nM (active). `O=C(Cc1cccc(OC(F)(F)F)c1)Nc1ccc(CCCCc2nnc(NC(=O)Cc3ccccn3)s2)nn1`: the activity (max response) was 11.1% (inactive).

As for `COc1cc(C)c(Cc2cnc(N)nc2N)cc1OC`, the activity (max response) was -2.95% (inactive). Consider `CCCNC(=O)c1cn2ncnc(Nc3cc(C(=O)NC4CC4)ccc3C)c2c1C`, for which the activity (max response) was 7.33% (inactive). Regarding `N#CCC1(n2cc(-c3ncnc4[nH]ccc34)cn2)CN(C2CCN(C(=O)c3ccnc(C(F)(F)F)c3F)CC2)C1`, the activity (max response) was -10.7% (inactive). Consider `CS(=O)(=O)Oc1ccc2c(NC(N)=O)c(C(=O)c3ccc(Cl)cc3Cl)oc2c1`, for which the activity (max response) was -2.55% (inactive). Consider `O=[N+]([O-])c1ccc(/C=N\O)o1`, for which the activity (max response) was -5.61% (inactive). On to `Cc1cc(=O)c2c(O)c3c(O)cc(=O)c4c3c3c(cc(O)c1c23)C(C)(C)C=4O`, for which the Potency was 1780 nM (active). In the case of `CCOc1cc(/C=C2/C(=O)N(c3ccccc3)N=C2C)cc(Cl)c1OCC(=O)OC`, the activity (max response) is -5.72% (inactive). Consider `CN1CCCCC1CCN1c2ccccc2Sc2ccc(S(C)=O)cc21` (stereo not drawn), for which the activity (max response) was -6.63% (inactive).

As to `Cc1ccc(C(=O)Oc2ccc(C(O)CNC(C)(C)C)cc2OC(=O)c2ccc(C)cc2)cc1` (stereo not drawn), the activity (max response) was -16% (inactive).
